# About 350 (32%) of roughly 1,100 compounds were called active. The list is a sample of the results. Potency and affinity values are given separately. Unmarked numbers belong to inactive results. The rule behind the calls is not given here.
# Test: viability loss in CEM21 cells – cell-based, CellTiter-Glo luminescence, cherry-picked, cytotoxicity control for viral fusion inhibitor project, dose response (AID 652042)
# Details: CellTiter-Glo ATP luminescence, 24 h; series mostly up to 35 µM; activity change, negative = cytotoxicity: at the top concentration
row,Structure (SMILES),"activity change, negative = cytotoxicity"
1,O=c1c2ccccc2nnn1CSc1nnc(COc2ccc(Cl)cc2)n1Cc1ccco1,5.32% [at 8 µM]
2,CC(NC(=O)c1ccccc1NC(=O)CN1CCc2ccccc2C1)c1ccccc1 (stereo unspecified),-3.62%
3,O=C(O)C[C@@H]1C=C[C@@H](NC(=O)Nc2ccccc2)[C@H](CO)O1,-0.862%
4,C[C@@H]1CN([C@@H](C)CO)C(=O)c2cccc(NS(=O)(=O)c3cccs3)c2O[C@@H]1CN(C)Cc1ccc(C(F)(F)F)cc1,-11.3%
5,O=C(O)C[C@@H]1C=C[C@H](NC(=O)Nc2ccccc2)[C@H](CO)O1,2.19%
6,C[C@H]1Cn2cnc(C(=O)N3CCN(c4ccccc4)CC3)c2C(=O)N1,-11.6%
7,COc1ccccc1NC(=O)N[C@@H]1CC[C@H](CC(=O)N[C@H](C)c2ccccc2)O[C@@H]1CO,-2.4%
8,C=C1CCN([C@@H](Cc2ccccc2)C(=O)Nc2ccc(OC)cc2)S(=O)(=O)c2ccccc21,-1.34%
9,O=C(Nc1nc(COc2ccccc2)cs1)C12CC3CC(CC(C3)C1)C2,-22.3%
10,CN1CCN(c2ccccc2NC(=O)C(Cc2ccccc2)n2cccc2)CC1 (stereo unspecified),-19.5%
11,CC(=O)c1ccc(S(=O)(=O)N2CCN(c3nc4c(C)c(C)ccc4cc3C#N)CC2)cc1,-12.4%
12,OCC[C@@H]1C[C@@H](O)[C@H](O)[C@]2(OCc3ccccc32)O1,-4.61%
13,COc1ccc(NC(=O)Nc2ccc3c(c2)C(=O)N([C@H](C)CO)C[C@H](C)[C@H](CN(C)Cc2ccncc2)OCCCC[C@H](C)O3)cc1,-6.02%
14,COc1ccccc1S(=O)(=O)Nc1ccc2c(c1)C(=O)N(C)C[C@@H](OC)[C@@H](C)CN[C@@H](C)CO2,0.329%
15,Cc1ccc2c(c1)[C@H]1[C@H](CO2)[C@H](c2ccccc2)[C@]2(C)C(=O)N(CC3CCCO3)CC(=O)N12 (stereo partly specified),-0.675%
16,CCOC(=O)C(C)Oc1cccc2c(=O)n(CC(=O)NCCc3ccc(OC)c(OC)c3)ccc12 (stereo unspecified),1.62%
17,COc1ccc(Cl)cc1NC(=O)CN(C)C(=O)CCCc1c[nH]c2ccccc12,-10.5%
18,CC(C)CN(C(=O)C(c1ccccc1)c1ccccc1)c1c(N)n(CC(C)C)c(=O)[nH]c1=O,1.59%
19,O=C(Nc1ccc(Cl)cc1)C1CCCN(C2=NS(=O)(=O)c3ccccc32)C1 (stereo unspecified),5.19% [at 16 µM]
20,CCS(=O)(=O)Nc1ccc2c(c1)C(=O)N(C)C[C@H](OC)[C@@H](C)CN(C(=O)C1CCC1)[C@H](C)CO2,2.63%
21,CCc1ccc(-c2cn3nc(C)c(C)nc3n2)cc1,-19.4%

row,Structure (SMILES),"activity change, negative = cytotoxicity"
1,COC(=O)[C@@]1(C)[C@H]2C(=O)N(Cc3ccccc3)C(=O)[C@H]2[C@H]2CN=C(SCC3CC3)N21,-4.08%
2,COc1ccc(S(=O)(=O)Nc2ccc3c(c2)CC(=O)N([C@@H](C)CO)C[C@H](C)[C@H](CN(C)S(=O)(=O)c2ccc(F)cc2)O3)cc1,-3.18%
3,C[C@@H]1CN([C@@H](C)CO)S(=O)(=O)c2ccc(-c3cccc(F)c3)cc2O[C@@H]1CN(C)S(=O)(=O)c1ccc(F)cc1,-23.9%
4,COc1ccc(NC(=O)Nc2ccc3c(c2)C(=O)N([C@H](C)CO)C[C@H](C)[C@H](CN(C)S(=O)(=O)c2ccc(OC)cc2)O3)cc1,-8.2%
5,COc1ccc(C(=O)C(C)N(C(=O)c2ccc(Cl)cc2Cl)N2C(=O)C3C4C=CC(C4)C3C2=O)cc1 (stereo unspecified),-14%
6,COc1ccc(Cn2nnnc2C(c2cc3cc(C)cc(C)c3[nH]c2=O)N2CCOCC2)cc1 (stereo unspecified),1.27%
7,O=C(N(c1ccccn1)c1ccccn1)C12CC3CC(CC(Cl)(C3)C1)C2,-0.057%
8,COC(=O)[C@@]1(Cc2ccc(F)cc2)[C@H]2c3cc(C(=O)N(C)C)n(CCO)c3C[C@H]2CN1C(=O)c1ccccc1,4.85%
9,Cc1cc(Cl)ccc1OCCCC(=O)Nc1cc(S(=O)(=O)N2CCOCC2)ccc1N1CCOCC1,-2.78%
10,O=C(COC(=O)c1cc(S(=O)(=O)N2CCOCC2)ccc1O)NCc1ccc2c(c1)OCO2,7.4%
11,COC(=O)C1CCN(C(=O)COC(=O)c2cc(S(=O)(=O)N3CCOCC3)ccc2C)CC1,2.66%
12,O=C(CCCOc1ccc(Cl)cc1Cl)Nc1cc(S(=O)(=O)N2CCOCC2)ccc1N1CCOCC1,-10.9%
13,CC(C)(C)C1CCc2onc(C(=O)NCc3ccc(F)cc3)c2C1 (stereo unspecified),-14.6%
14,Cn1c(=O)[nH]c2cc3ccccc3cc21,-6.26%
15,N#Cc1ccc(CN2CCN(C(=O)CNC(=O)Cc3cccc4ccccc34)CC2)cc1,-15.3%
16,CCCCNC(=O)C[C@H]1C[C@@]2(C(=O)OC)C(=C[C@H](C(C)(C)C)O[C@@H]2C)N(Cc2ccc3c(c2)OCO3)C1=O,-9.67%
17,C=C(C)CN(CC)c1nc(N)c2c(N)nc3c(c2c1C#N)CC(=O)N3C12CC3CC(CC(C3)C1)C2,-28.7%
18,CN(C[C@H](Cc1ccccc1)N(C[C@H](Cc1ccccc1)N(CC1(c2ccccc2)CC1)N=O)N=O)N=O,-8.9%
19,COc1ccc2ncn(-c3ccccc3)c2c1,-2.1%
20,COC(=O)[C@@]1(C)[C@H]2C(=O)N(Cc3ccccc3)C(=O)[C@H]2[C@H]2CN=C(SCc3ccccc3)N21,-3.46%
21,CCOc1ccc2c(c1)-c1c(ssc1=S)C(C)(C)N2C(=O)c1ccco1,-29.3%

row,Structure (SMILES),"activity change, negative = cytotoxicity"
1,CCn1c(COc2ccc(Cl)cc2)nnc1SCc1nc2ccccc2[nH]1,-21.6%
2,COCCCN(C(=S)NC(=O)C12CC3CC(CC(C3)C1)C2)c1c(N)n(Cc2ccccc2)c(=O)[nH]c1=O,6.22%
3,COCCN(C(=O)COC(=O)C12CC3CC(CC(Cl)(C3)C1)C2)c1c(N)n(Cc2ccccc2)c(=O)[nH]c1=O,5.3% [at 16 µM]
4,CCOc1ccccc1C(=O)NCC(=O)NNC(=O)CN(C)S(=O)(=O)c1ccc(Cl)cc1,-8.4%
5,Cc1cc(C)nc(/N=C(\N)Nc2ccc(CC(=O)OC(C)C)cc2)n1,-16.5%
6,CCCC[C@H](CN(N=O)[C@@H](Cc1ccccc1)CN(C)N=O)N(CCc1ccccc1)N=O,-7.7%
7,CN(C(=O)c1cccc(NC(=O)Cc2cccc(NC(=O)C3CCCN(C(=O)C4CCC4)C3)c2)c1)C1CCC1 (stereo unspecified),-1.65%
8,O=C1c2cccnc2C(Nc2ccc(S(=O)(=O)N3CCCCCC3)cc2)N1Cc1ccccc1 (stereo unspecified),-1.75%
9,C[C@H]1CN([C@@H](C)CO)C(=O)c2ccccc2-c2ccccc2CO[C@@H]1CN(C)C(=O)CCC(F)(F)F,1%
10,C[C@H]1CN([C@@H](C)CO)C(=O)c2ccccc2-c2ccccc2CO[C@H]1CN(C)S(=O)(=O)c1cccc(C#N)c1,-13.5%
11,CC(OC(=O)c1ccc(NC(=O)CC#N)cc1)C(=O)NCCC1=CCCCC1 (stereo unspecified),-9.3%
12,Cc1nc2ccccc2c2oc(C(=O)NCc3ccc4c(c3)OCO4)cc12,-2%
13,Cc1ccc(S(=O)(=O)NCC(=O)OCC(=O)NCc2ccc3c(c2)OCO3)cc1,9.32% [at 16 µM]
14,C[C@@]12C(=O)N(c3cccc(Cl)c3)C(=O)N1[C@H](c1ccc(Cl)cc1)[C@@H]1C(=O)N(C3CCCCC3)C(=O)[C@@H]12,-18.4%
15,COc1ccc(C(O)c2nc3ccccc3n2C)cc1OC (stereo unspecified),-1.11%
16,CCCCCCCn1c(NC(=O)CC)nc2ccccc21,-26%
17,Cc1ccc2cc(C#N)c(NCCNC(=O)C3CCC3)nc2c1C,-0.969%
18,CC1=NN(C(=O)c2ccccc2)C(O)(c2ccc(Br)cc2)C1 (stereo unspecified),-5.67%
19,Cc1ccc(S(=O)(=O)N(C)C[C@@H]2Oc3ccc(NC(=O)Cc4cn(C)c5ccccc45)cc3CC(=O)N([C@H](C)CO)C[C@@H]2C)cc1,-7.68%
20,CC(C)CNC(=O)c1ccccc1NC(=O)c1ccccc1N(C)S(=O)(=O)c1ccccc1,-4.43%
21,CNC[C@H]1Oc2c(NC(=O)Nc3cccc4ccccc34)cccc2C(=O)N([C@H](C)CO)C[C@H]1C,-11.5%

row,Structure (SMILES),"activity change, negative = cytotoxicity"
1,Cc1nc2ccc(NC(=O)c3cc(S(=O)(=O)N(C)c4ccccc4)ccc3Cl)cc2s1,-9.18%
2,CC(=O)c1c(C)[nH]c(C(=O)OCC(=O)Nc2ccc(Cl)c(S(=O)(=O)N(C)C)c2)c1C,-12%
3,CC[C@@]1(C(=O)OC)N[C@H](CN(C)C(=O)Nc2ccc(OC)cc2)[C@@H]2C(=O)N(Cc3ccccc3)C(=O)[C@@H]21,1.04%
4,COc1ccc(CCNC(=O)COC(=O)c2cccn2C)cc1,3.42%
5,COc1ccc(CCCC(=O)NCCc2ccccc2)c(C)c1,3.67%
6,CCOC(=O)c1c(C)[nH]c(C)c1C(=O)COC(=O)[C@@H](NC(=O)c1ccccc1OCC)C(C)C,-7.56%
7,COc1ccccc1N(C)S(=O)(=O)c1ccc(Cl)c(C(=O)NCC2(N(C)C)CCCCC2)c1,-3.25%
8,C[C@H](CO)N1C[C@H](C)[C@@H](CN(C)S(=O)(=O)c2ccc(F)cc2)Oc2ccc(NS(=O)(=O)c3cn(C)cn3)cc2CC1=O,-1.97%
9,CC(C)(C)N1C(=O)[C@H]2[C@@H](c3ccc(Br)cc3)N3C(=O)N(c4cccc(Cl)c4)C(=O)[C@@]3(C)[C@H]2C1=O,-7%
10,CC[C@@]12C(=O)N(c3cccc(F)c3)C(=O)N1[C@H](c1ccc(Br)cc1)[C@@H]1C(=O)N(C(C)(C)C)C(=O)[C@@H]12,-2.79%
11,Cc1cc(C)c2nc(C(F)(F)F)nc(N3CCN(C(=O)c4ccco4)CC3)c2c1,-15.5%
12,CCC(NS(=O)(=O)c1c(C)[nH]c(=O)[nH]c1=O)C12CC3CC(CC(C3)C1)C2 (stereo unspecified),-0.446%
13,COC(=O)C1=C(C)N(Cc2ccc(Cl)cc2)C(=S)NC1c1ccc(OC)cc1 (stereo unspecified),-15.5%
14,CC1=C(C(=O)OCc2ccc3c(c2)OCO3)C(c2ccc(F)cc2)NC(=O)N1 (stereo unspecified),-24.2%
15,CCN(CC)CCN(C(=O)c1cc(Cl)sc1Cl)c1nc2cc3c(cc2s1)OCO3,-6.58%
16,CCN(C[C@H]1N[C@@](C)(C(=O)OC)[C@H]2C(=O)N(Cc3ccccc3)C(=O)[C@@H]12)C(=O)Nc1ccc(C)cc1,0.443%
17,COc1ccc(S(=O)(=O)n2ccc(-c3ccc(OCCN(C)c4ccccn4)cc3)n2)cc1,-11%
18,S=c1nc[nH]c2c1[nH]c1ccc(Cl)cc12,4.8%
